Rows were chosen to be rich in hits. Some 2.4% of all compounds tested hit in one or more screens of this group.
D2 ag-1 = HTS Assay for Allosteric Agonists of the Human D2 Dopamine Receptor: Primary Screen for Agonists. D(2) dopamine receptor (Homo sapiens), P14416. 340,000 compounds, 0.53% hits. activation, % at 2 µM. HEK293 T-REx D2 cells, calcium flux agonist mode;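 active = activation over 3 SD above normal in the single-dose calcium agonist read, cut at about 30% in these data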; note: 0% is about no effect
Target sequence (P14416 whole entry, looked up): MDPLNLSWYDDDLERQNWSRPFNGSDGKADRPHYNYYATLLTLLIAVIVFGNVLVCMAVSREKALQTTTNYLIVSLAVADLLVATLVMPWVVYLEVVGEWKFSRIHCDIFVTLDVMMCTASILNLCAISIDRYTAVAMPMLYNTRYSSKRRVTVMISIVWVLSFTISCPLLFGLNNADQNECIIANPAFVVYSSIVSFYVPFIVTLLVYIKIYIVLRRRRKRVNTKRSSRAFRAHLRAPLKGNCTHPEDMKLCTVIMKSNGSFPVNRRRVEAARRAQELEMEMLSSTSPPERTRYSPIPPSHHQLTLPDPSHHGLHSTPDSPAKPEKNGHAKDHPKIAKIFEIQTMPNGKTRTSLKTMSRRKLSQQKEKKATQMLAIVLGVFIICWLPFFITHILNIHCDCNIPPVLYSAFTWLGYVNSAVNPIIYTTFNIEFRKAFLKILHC
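In this primary screen, compounds producing a positive calcium signal within 180 s of addition to tetracycline-induced, force-coupled HEK293 Trex D2 cells are flagged; cells are dye-loaded with a no-wash calcium kit beforehand.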
D2 PAM-1 = Beta-Arrestin HTS for Positive Allosteric Modulators of the Human D2 Dopamine Receptor: Potentiators; DiscoveRx D2 beta-arrestin cells, luminescence, 90 min; 100% = 57 uM dopamine signal; 360,000 compounds, 0.23% hits; potentiation, % (concentration not given with the values); in the data active = potentiation above about 50%
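PathHunter beta-arrestin assay in DiscoveRx D2 cells. Compounds were added with an EC20 of dopamine (50 nM final) for 90 min at 37 deg C. Luminescence was read 1 h after detection reagent, with 57 uM dopamine as the EC100 control.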
D2 PAM-2 = HTS Assay for Positive Allosteric Modulators of the Human D2 Dopamine Receptor: Primary Screen for Potentiators. D(2) dopamine receptor (Homo sapiens), P14416. HEK293 T-REx D2, calcium flux, EC20 dopamine potentiation. potentiation, % at 10 µM. 340,000 compounds, 0.34% hits;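 active = potentiation over 3 SD above the plate norm, cut at about 30% in these data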; note: 0% is about no effect
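Potentiation of an EC20 dopamine calcium response measured kinetically over 180 s, after a preceding 180 s compound-only read flagging agonists. Cells: inducible Hek293 Trex D2 line, 4000/well, cultured overnight at 30 C before dye loading.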
D2 antag = HTS Assay for Allosteric Antagonists of the Human D2 Dopamine Receptor: Primary Screen for Antagonists; HEK293 TREx D2 cells, calcium flux, dopamine EC80; inhibition, % at 10 µM; 340,000 compounds, 2% hits; AID 485344, 2010; in the data active = inhibition above about 30%; inactive = below that, where a call was filed; note: 0% is about no effect
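Calcium flux kinetic readout in an inducible HEK293 TREx D2 line plated overnight at 30 C. After 180 s compound exposure, an EC80 dopamine challenge follows with another 180 s kinetic read to detect antagonism.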
D2 ag-2 = Beta-Arrestin HTS for Positive Allosteric Modulators of the Human D2 Dopamine Receptor: Agonists | DiscoveRx PathHunter D2 beta-arrestin, luminescence, 90 min; 100% = 57 uM dopamine signal | D(2) dopamine receptor (Homo sapiens), P14416 | 360,000 compounds, 0.084% hits | activation, % (no concentration beside the values) | AID 624465, 2012; in the data active = activation above about 40%
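DiscoveRx PathHunter D2 beta-arrestin cells (2,100/well) attached overnight, then compound-stimulated 90 min at 37 C in HBSS/10 mM HEPES/0.1% Tween-20 buffer; beta-galactosidase complementation read by luminescence after 1 h at ambient temperature. Dopamine 57 uM final (EC100) as control.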
An asterisk follows results filed as active; . = not tested or not shown.

SMILES	D2 ag-1	D2 PAM-1	D2 PAM-2	D2 antag	D2 ag-2
COc1ccc(-n2c(SCC(=O)N3CCOCC3)nc(O)cc2=O)cc1	.	10	1	.	-1
O=C(NCc1cccc(CNC(=O)C(=O)NCC2CCCO2)c1)C(=O)NCC1CCCO1 (configuration not stated)	0	-2	7	30*	0
CC(C)c1ccccc1OCC(=O)N(C)CC(=O)Nc1ccc(F)cc1	0	-46	-22	56*	-3
CC1=CC(c2ccc(Cl)cc2)n2nc(NS(=O)(=O)c3ccc(C)cc3)nc2N1 (configuration not stated)	0	0	-3	-8	0
CC1CCN(C(=O)c2cnn(-c3cccc(Cl)c3)c2C2CCN(C(=O)OC(C)(C)C)CC2)CC1	0	.	4	.	.
CN(C)/C=N/c1cc(=O)[nH]c(=O)n1Cc1ccccc1	0	-24	6	40*	-2
COc1cc(NC(=O)C2=CC(c3ccc(F)cc3)=NS(=O)(=O)N2C)cc(OC)c1OC	-2	.	-23	.	.
CC1=C(C(=O)OCc2ccccc2)C(c2ccccc2)NC(=O)N1 (configuration not stated)	0	53*	5	3	14
O=S(=O)(c1cccc(NC(=S)Nc2ccc(Br)cc2Cl)c1)N1CCOCC1	0	-22	9	38*	-8
COc1ccc(OC)c(-n2c(-c3cccc(O)c3)n[nH]c2=S)c1	0	16	36*	12	0
COCC1CCN(Cc2cn(-c3ccccc3F)nc2-c2cc(C)sc2C)CC1	-1	-10	-17	73*	-7
COc1cccc(C(=O)NN2c3ccccc3CCc3ccccc32)c1	-4	4	2	51*	4
CCOc1ccc(NC(=O)C2CCC(CNc3c(N4CCC(C)CC4)c(=O)c3=O)CC2)cc1 (configuration not stated)	0	6	4	31*	-3
CC1CCCCC1NC(=O)CCNS(=O)(=O)c1cc(Br)cnc1N (configuration not stated)	0	-7	3	33*	1
COc1cc(OC)cc(C(=O)NCC2CCCN(Cc3ccc(SC)cc3)C2)c1 (configuration not stated)	-1	-29	-21	51*	-10
CN1CCc2c(sc(/N=C/c3c[nH]c4ccccc34)c2C(N)=O)C1	1	-17	-9	13	-4
Cc1ccc2cccc(NC(=O)c3ccc(-c4cc(Cl)ccc4Cl)o3)c2n1	0	.	-2	.	.
N#CCC(=O)Nc1ccc(C(=O)OCC(=O)NCc2ccc3c(c2)OCO3)cc1	0	9	-6	44*	0
CCOC(=O)C1CCN(S(=O)(=O)c2cc(-c3onc(C)c3C)ccc2OC)CC1	0	.	1	.	.
COCCn1c(SCC(=O)Nc2cc(C)on2)nc2cc(Cl)ccc2c1=O	0	-12	72*	1	1
COC(=O)CCCCC(=O)OC	0	-6	2	36*	1
Cc1cccc(NC2=CC(c3cccc(Br)c3)N(c3cccc(C)c3)C2=O)c1 (configuration not stated)	1	.	-11	.	.
CCC(=O)Nc1ccccc1-c1nc2ccccc2n(Cc2cccc(Br)c2)c1=O	0	.	-1	.	.
Cc1nnc(N/N=C/c2cccc(C(F)(F)F)c2)n1N	19	-3	-8	-17	0
Cc1cc(C)c(/C=C(\C#N)C(N)=S)c(C)c1	4	-15	-3	84*	-4
CCN(CC)CCn1c(NC(=O)c2ccc(C(F)(F)F)cc2)nc2ccccc21	-1	-26	-31	88*	-4
O=C(CCNC(=O)c1ccc([N+](=O)[O-])cc1)NC1CCCc2ccccc21 (configuration not stated)	0	4	-21	32*	0
CCCN(C(=O)Cn1cnc2sc(C)c(S(=O)(=O)N3CCN(c4ncccn4)CC3)c2c1=O)c1cccc(C)c1	1	.	-3	.	.
[O-]/C(=C(\C(=S)Nc1ccccc1F)[n+]1ccccc1)c1ccc(OC(F)F)cc1	0	-5	1	-7	-3
